Measurements as given in PubChem BioAssay (EPA / NIEHS).
Active and inactive are the calls of the source. The calls were made as follows: active = hit-call score of the fitted dose curve at least 0.9, where 1 is the maximum; inactive = score below 0.9.

These compounds were tested on Interleukin 17F (IL17F), IL17F (gene 112744) (assay: BSK_BT_xIL17F: BioMAP Diversity Plus: BT Assay for Interleukin 17F (IL17F) Biomarker Activity (AID 2284243)). Conditions: primary human B cells with PBMC.
Protocol: BSK_BT is a cell-based, multiplexed-readout assay that uses B cell and peripheral blood mononuclear cells, a human vascular primary cell co-culture, with measurements taken at 24 hours after chemical dosing in a microplate: 96-well plate.BSK_BT_xIL17F is an assay component measured in the BSK_BT assay. It measures secreted IL-17F related to regulation of gene expression using LumineX xMAP technology.Data from the assay component BSK_BT_xIL17F was analyzed at the endpoint, BSK_BT_xIL17F, in the positive analysis fitting direction relative to DMSO as the negative control and baseline of activity. Using a type of cytokine quantitation reporter, gain or loss-of-signal activity can be used to understand protein changes. To generalize the intended target to other relatable targets, this assay endpoint is annotated to the 'cytokine' intended target family, where the subfamily is 'interleukins'.
The levels of cell surface (or secreted, indicated by the prefix "s") biomarker endpoints were measured by ELISA. Overt cytotoxicity to cells in confluent adherent cultures (all systems other than the BT system) was assessed by measuring total protein levels using sulforhodamine B (SRB) staining in parallel cultures at the time of biomarker measurements, indicated as SRB endpoints. For proliferation assays for adherent cell types, individual cell types are cultured at sub-confluence and relative cell numbers quantified by SRB staining at time points optimized for each system (48 h: 3C and CASM3C systems; 72 h: BT and HDF3CGF systems; 96 h: SAg system). SRB was performed by staining cells with 0.1% SRB after fixation with 10% TCA and reading wells at 560 nm.Viability and proliferation of PBMC (T cells) was quantified by Alamar Blue reduction for the SAg and BT systems. For PBMC viability (referred to as PBMC Cytotoxicity within the assay endpoint names), cells were plated (75,000/well in a 96-well plate) and then chemical samples added for 1 h before addition of activators, SEB and TSST-1 (20 ng/mL final concentration each). Cells were incubated for 90 h. Then, Alamar Blue (20 uL/well) (Invitrogen, Cat DAL1100) was added for 6 h, and the plates were read with a fluorescence microplate reader at 546/580 nm (excitation/emission). For PBMC proliferation, cells were plated and activated as above but incubated for only 16 h prior to addition of Alamar Blue. Plates were read after 6 h.

outcome, inactive:
O=[N+]([O-])c1cc(C(F)(F)F)ccc1Cl, O=C(O)c1cn(-c2ccc(F)cc2)c2cc(N3CCNCC3)c(F)cc2c1=O, Nc1cc([N+](=O)[O-])ccc1Cl, CCCCCCCCCCCCCCCCCC(=O)OCC(CC)CCCC (stereo not drawn), CCCCC(CC)COCCC#N (stereo not drawn), N#Cc1ccc(CC(=NNC(=O)Nc2ccc(OC(F)(F)F)cc2)c2cccc(C(F)(F)F)c2)cc1, CCn1c2ccccc2c2cc(N)ccc21, Cc1ccc(Nc2ccc(O)c3c2C(=O)c2ccccc2C3=O)cc1, O=C1OC2(c3cc(Br)c(O)c(Br)c3Oc3c2cc(Br)c(O)c3Br)c2c(Cl)c(Cl)c(Cl)c(Cl)c21, C=C(C)C(=O)O[C@H]1C[C@@H]2CC[C@@]1(C)C2(C)C, c1ccc2sc(SN(C3CCCCC3)C3CCCCC3)nc2c1, CNC[C@H](O)c1cccc(O)c1, CC1CCC(C(C)CS)CC1S (stereo not drawn), CC1COc2ccccc2N1C(=O)C(Cl)Cl (stereo not drawn), CN(CCOc1ccc(CC2SC(=O)NC2=O)cc1)c1ccccn1 (stereo not drawn), CCc1c(C)cc(N)c(CC)c1N, Cc1ccc(O)c(C(C)(C)C)c1, CCCCC(CC)COC(=O)/C=C\C(=O)OCC(CC)CCCC (stereo not drawn), O=P(c1ccccc1)(c1ccccc1)c1ccccc1, O=C=NC1CCC(CC2CCC(N=C=O)CC2)CC1 (stereo not drawn), CC(C)Oc1ccccc1O, COC(=O)c1ccc(C)cc1, O=C(O)c1cn(C2CC2)c2cc(N3CCNCC3)c(F)cc2c1=O, C=C[Si](OCC)(OCC)OCC, CC(C)c1ccc(C(C)C)cc1, CC(C)(COC(=O)c1ccccc1)COC(=O)c1ccccc1, CC(=O)/C=C/C1=C(C)CCCC1(C)C, CCCCCCCCCC=O, CC(=O)Nc1ccccc1O, Cc1ccc2n[nH]nc2c1, CCCCCCCCC=O

AC50, active:
O=C1CCCCCCCCCCCCCCO1 31.2 µM, CCCCC/C=C/C=C/C=O 30.7 µM, c1ccc2c(c1)c1cccc3ccc4cccc2c4c31 20 µM, CC(=O)O[C@]1(C(C)=O)CC[C@H]2[C@@H]3C[C@H](C)C4=CC(=O)CC[C@]4(C)[C@H]3CC[C@@]21C 10 µM, C#C[C@]1(O)CC[C@H]2[C@@H]3CCC4=Cc5oncc5C[C@]4(C)[C@H]3CC[C@@]21C 25.3 µM, BrC1CCC(Br)C(Br)CCC(Br)C(Br)CCC1Br (stereo not drawn) 25 µM, O=C(O)C[C@H](O)C[C@H](O)/C=C/c1c(C2CC2)nc2ccccc2c1-c1ccc(F)cc1 3.26 µM
